# Test results from the supplement of paper PMC10849652.
# About 8,800 targets were measured; listed, in parts, are those with a hit and a random draw of the rest. About 0.5% of all pairs of compound and target were hits. Values without a mark were called inactive.
# How the values were obtained:
# Experiment in all cases: log2 fold change, soluble protein after heating vs DMSO (PISA); higher = thermal stabilisation; K562 lysate, 10 uM; active = over 0.2 and 3.5 SD of the protein, either way, in both replicates (recomputed)
# alvocidib = compound: CN1CC[C@H](c2c(O)cc(O)c3c(=O)cc(-c4ccccc4Cl)oc23)[C@H](O)C1 [alvocidib]
# Procedure, shortened: (§1)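 Thermal stability, expressed as log-two fold change relative to solvent controls, is given from duplicates. Crude K562 extract in PBS pH 7.4 with 1 mM MgCl2, at 1 mg/mL protein, was treated with 10 μM compound for 30 min and heated in aliquots for 3 min across 48°C-58°C. After pooling, adjustment to 0.5% NP-40 at 4°C and centrifugation at 21,000xg for 90 min, supernatant protein was measured by TMTpro 16plex LC-MS/MS with channel sums equalised.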
# Tubastatin A = compound: CN1CCc2c(c3ccccc3n2Cc2ccc(C(=O)NO)cc2)C1 [Tubastatin A]
# Procedure, shortened: as §1
# [1] = compound: CNC(=O)C1=CC=CC=C1NC2=NC(=NC=C2Cl)NC3=C(C=C(C=C3)N4CCOCC4)OC
# Procedure, shortened: as §1
# defactinib = compound: CNC(=O)c1ccc(Nc2ncc(C(F)(F)F)c(NCc3nccnc3N(C)S(C)(=O)=O)n2)cc1 [defactinib]
# Procedure, shortened: as §1
# [2] = compound: CNc1nc(-c2ccc3c(N)n[nH]c3c2)cc(N2C[C@@H](C(=O)NC3CCCCC3)CC[C@H]2C)n1
# Procedure, shortened: as §1
# encorafenib = compound: COC(=O)N[C@@H](C)CNc1nccc(-c2cn(C(C)C)nc2-c2cc(Cl)cc(NS(C)(=O)=O)c2F)n1 [encorafenib]
# Procedure, shortened: as §1
# [3] = compound: COC(=O)[C@H](CCSC)NC(=O)C1=C(C=C(C=C1)NC[C@H](CS)N)C2=CC=CC=C2
# Procedure, shortened: as §1
# alisertib = compound: COc1cc(Nc2ncc3c(n2)-c2ccc(Cl)cc2C(c2c(F)cccc2OC)=NC3)ccc1C(=O)O [alisertib]
# Procedure, shortened: as §1
# [4] = compound: COc1cc2nc(-c3cc(F)ccc3O)nc(N[C@@H]3CNC[C@H]3C(C)(C)O)c2cc1OC
# Procedure, shortened: as §1
# gefitinib = compound: COc1cc2ncnc(Nc3ccc(F)c(Cl)c3)c2cc1OCCCN1CCOCC1 [gefitinib]
# Procedure, shortened: as §1
# lapatinib = compound: CS(=O)(=O)CCNCc1ccc(-c2ccc3ncnc(Nc4ccc(OCc5cccc(F)c5)c(Cl)c4)c3c2)o1 [lapatinib]
# Procedure, shortened: as §1
# pictilisib = compound: CS(=O)(=O)N1CCN(Cc2cc3nc(-c4cccc5[nH]ncc45)nc(N4CCOCC4)c3s2)CC1 [pictilisib]
# Procedure, shortened: as §1
# crizotinib = compound: C[C@@H](Oc1cc(-c2cnn(C3CCNCC3)c2)cnc1N)c1c(Cl)ccc(F)c1Cl [crizotinib]
# Procedure, shortened: as §1
# [5] = compound: C[C@H](C1=CC=C(C=C1)C(=O)NC2=C3C=CNC3=NC=C2)N
# Procedure, shortened: as §1
# duvelisib = compound: C[C@H](Nc1ncnc2nc[nH]c12)c1cc2cccc(Cl)c2c(=O)n1-c1ccccc1 [duvelisib]
# Procedure, shortened: as §1
# gandotinib = compound: Cc1cc(Nc2cc(CN3CCOCC3)c3nc(C)c(Cc4ccc(Cl)cc4F)n3n2)n[nH]1 [gandotinib]
# Procedure, shortened: as §1
# tozasertib = compound: Cc1cc(Nc2cc(N3CCN(C)CC3)nc(Sc3ccc(NC(=O)C4CC4)cc3)n2)n[nH]1 [tozasertib]
# Procedure, shortened: as §1
# doramapimod = compound: Cc1ccc(-n2nc(C(C)(C)C)cc2NC(=O)Nc2ccc(OCCN3CCOCC3)c3ccccc23)cc1 [doramapimod]
# Procedure, shortened: as §1
# bafetinib = compound: Cc1ccc(NC(=O)c2ccc(CN3CC[C@H](N(C)C)C3)c(C(F)(F)F)c2)cc1Nc1nccc(-c2cncnc2)n1 [bafetinib]
# Procedure, shortened: as §1
# [6] = compound: Cc1cccc(CC(=O)N2CCc3c2ccc(-c2cn(C)c4ncnc(N)c24)c3F)n1
# Procedure, shortened: as §1
# Sequence of UniProt Q8IXH7 (Q8IXH7 whole entry, looked up): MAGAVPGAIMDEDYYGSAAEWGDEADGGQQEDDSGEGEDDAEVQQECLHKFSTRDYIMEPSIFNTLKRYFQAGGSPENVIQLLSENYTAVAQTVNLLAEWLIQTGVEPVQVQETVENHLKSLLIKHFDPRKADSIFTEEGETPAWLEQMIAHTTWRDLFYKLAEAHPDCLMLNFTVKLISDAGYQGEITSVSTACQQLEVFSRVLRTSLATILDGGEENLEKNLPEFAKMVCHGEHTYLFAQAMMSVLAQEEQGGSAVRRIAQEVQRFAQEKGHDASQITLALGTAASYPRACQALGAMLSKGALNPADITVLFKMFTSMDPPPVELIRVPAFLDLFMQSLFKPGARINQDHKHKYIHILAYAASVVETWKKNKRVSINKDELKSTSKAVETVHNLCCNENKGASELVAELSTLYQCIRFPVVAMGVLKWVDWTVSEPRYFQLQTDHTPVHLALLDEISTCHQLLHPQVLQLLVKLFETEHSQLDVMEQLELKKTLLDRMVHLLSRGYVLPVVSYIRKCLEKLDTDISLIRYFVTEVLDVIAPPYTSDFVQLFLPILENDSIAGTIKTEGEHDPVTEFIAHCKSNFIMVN
# Sequence of UniProt Q9HBL8 (Q9HBL8 whole entry, looked up): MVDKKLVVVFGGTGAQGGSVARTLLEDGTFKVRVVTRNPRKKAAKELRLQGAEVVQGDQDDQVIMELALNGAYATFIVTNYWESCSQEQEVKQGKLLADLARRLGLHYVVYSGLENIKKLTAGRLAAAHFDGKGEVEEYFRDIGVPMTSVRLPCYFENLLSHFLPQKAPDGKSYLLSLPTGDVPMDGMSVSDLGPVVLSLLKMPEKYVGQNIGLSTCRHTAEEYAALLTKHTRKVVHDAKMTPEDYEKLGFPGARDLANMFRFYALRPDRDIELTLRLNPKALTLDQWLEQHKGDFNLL
# Sequence of UniProt Q9Y6C9 (Q9Y6C9 whole entry, looked up): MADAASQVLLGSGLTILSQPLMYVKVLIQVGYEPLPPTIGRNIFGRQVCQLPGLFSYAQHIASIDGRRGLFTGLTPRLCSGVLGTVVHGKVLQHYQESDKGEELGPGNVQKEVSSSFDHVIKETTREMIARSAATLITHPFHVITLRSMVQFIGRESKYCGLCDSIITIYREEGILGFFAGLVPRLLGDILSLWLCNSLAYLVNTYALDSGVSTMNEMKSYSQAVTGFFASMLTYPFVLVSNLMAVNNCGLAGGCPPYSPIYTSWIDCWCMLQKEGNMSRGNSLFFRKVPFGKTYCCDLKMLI
# Sequence of UniProt Q9NPF4 (Q9NPF4 whole entry, looked up): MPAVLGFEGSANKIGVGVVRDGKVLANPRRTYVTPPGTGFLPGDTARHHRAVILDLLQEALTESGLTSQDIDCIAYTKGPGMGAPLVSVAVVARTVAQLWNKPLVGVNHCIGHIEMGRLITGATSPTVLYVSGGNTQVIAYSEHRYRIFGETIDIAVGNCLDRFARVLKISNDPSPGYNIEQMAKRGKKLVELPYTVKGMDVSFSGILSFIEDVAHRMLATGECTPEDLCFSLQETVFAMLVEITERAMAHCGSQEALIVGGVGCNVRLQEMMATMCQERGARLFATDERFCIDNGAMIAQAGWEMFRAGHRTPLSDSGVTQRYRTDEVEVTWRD
# Sequence of UniProt O76041 (O76041 whole entry, looked up): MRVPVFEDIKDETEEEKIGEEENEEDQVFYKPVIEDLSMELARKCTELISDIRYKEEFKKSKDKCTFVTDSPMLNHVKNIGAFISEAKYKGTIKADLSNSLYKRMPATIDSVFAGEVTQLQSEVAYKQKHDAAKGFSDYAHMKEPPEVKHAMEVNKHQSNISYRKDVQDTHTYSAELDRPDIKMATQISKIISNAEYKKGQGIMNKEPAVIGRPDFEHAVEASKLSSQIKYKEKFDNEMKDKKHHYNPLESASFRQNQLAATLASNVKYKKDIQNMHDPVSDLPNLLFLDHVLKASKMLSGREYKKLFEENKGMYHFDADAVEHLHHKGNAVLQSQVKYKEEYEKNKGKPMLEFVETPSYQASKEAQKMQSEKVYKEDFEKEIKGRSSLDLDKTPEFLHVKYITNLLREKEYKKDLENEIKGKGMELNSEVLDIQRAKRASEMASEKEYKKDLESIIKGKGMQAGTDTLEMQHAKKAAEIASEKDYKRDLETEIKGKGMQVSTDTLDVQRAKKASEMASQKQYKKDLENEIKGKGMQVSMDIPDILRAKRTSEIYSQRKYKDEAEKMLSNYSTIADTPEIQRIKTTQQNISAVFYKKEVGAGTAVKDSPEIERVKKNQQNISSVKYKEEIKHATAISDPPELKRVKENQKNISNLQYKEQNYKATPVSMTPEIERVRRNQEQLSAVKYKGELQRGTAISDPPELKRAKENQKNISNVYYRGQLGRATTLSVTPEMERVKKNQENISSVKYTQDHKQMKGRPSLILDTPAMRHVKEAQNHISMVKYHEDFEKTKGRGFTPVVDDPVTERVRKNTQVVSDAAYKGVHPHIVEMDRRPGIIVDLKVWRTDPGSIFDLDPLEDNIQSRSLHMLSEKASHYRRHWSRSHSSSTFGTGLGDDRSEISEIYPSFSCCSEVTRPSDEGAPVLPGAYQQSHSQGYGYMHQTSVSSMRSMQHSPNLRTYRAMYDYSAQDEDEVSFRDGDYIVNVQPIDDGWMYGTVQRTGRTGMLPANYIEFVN
# Sequence of UniProt Q8TEM1 (Q8TEM1 whole entry, looked up): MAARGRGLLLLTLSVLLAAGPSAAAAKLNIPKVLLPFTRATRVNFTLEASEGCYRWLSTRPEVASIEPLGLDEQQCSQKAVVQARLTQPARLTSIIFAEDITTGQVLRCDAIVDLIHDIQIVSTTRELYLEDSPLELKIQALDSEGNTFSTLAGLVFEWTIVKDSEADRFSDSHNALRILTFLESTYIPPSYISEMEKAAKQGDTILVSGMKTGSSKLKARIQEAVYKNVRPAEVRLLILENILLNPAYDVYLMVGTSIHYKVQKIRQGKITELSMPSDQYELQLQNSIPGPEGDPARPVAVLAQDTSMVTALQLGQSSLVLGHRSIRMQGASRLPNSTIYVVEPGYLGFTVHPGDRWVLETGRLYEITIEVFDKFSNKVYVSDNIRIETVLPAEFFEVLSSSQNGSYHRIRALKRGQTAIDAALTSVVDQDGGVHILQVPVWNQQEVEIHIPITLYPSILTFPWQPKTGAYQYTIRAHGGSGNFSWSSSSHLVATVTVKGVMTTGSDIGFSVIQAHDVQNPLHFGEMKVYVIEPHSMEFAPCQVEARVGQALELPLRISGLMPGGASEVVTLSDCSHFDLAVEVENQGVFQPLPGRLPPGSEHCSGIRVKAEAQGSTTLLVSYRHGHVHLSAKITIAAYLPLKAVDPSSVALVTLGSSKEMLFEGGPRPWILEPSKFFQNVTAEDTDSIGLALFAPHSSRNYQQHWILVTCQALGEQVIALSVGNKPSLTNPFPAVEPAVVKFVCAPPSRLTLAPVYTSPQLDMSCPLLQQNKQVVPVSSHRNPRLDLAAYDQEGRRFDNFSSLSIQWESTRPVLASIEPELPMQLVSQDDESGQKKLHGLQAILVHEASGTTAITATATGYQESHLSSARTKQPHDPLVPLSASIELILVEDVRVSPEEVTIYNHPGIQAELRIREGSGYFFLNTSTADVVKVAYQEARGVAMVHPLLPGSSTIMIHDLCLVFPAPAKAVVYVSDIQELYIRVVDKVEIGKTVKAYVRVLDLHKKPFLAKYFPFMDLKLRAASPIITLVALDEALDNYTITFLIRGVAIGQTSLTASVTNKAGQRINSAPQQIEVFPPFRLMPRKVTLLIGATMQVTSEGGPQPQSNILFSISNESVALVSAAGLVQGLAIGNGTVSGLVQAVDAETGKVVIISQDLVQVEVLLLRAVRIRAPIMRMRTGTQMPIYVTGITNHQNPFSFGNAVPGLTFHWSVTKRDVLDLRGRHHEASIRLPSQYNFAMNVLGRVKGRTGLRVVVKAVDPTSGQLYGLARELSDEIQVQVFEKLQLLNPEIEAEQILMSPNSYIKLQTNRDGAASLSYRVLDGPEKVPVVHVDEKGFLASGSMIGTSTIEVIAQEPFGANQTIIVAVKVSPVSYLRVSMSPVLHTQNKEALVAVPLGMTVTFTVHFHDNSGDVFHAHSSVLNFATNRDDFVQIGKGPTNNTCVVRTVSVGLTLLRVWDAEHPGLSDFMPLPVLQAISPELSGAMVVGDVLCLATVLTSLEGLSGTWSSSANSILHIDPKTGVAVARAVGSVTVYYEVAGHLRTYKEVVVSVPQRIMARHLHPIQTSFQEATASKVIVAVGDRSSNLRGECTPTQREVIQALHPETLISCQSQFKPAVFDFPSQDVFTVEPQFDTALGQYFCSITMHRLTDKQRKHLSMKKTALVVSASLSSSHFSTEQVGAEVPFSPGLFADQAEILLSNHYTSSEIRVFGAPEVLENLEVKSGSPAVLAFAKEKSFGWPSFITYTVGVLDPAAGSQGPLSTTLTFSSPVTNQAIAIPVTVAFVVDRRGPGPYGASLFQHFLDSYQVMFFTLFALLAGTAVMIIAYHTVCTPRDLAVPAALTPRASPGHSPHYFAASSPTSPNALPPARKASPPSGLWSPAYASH
# Sequence of UniProt Q9Y639 (Q9Y639 whole entry, looked up): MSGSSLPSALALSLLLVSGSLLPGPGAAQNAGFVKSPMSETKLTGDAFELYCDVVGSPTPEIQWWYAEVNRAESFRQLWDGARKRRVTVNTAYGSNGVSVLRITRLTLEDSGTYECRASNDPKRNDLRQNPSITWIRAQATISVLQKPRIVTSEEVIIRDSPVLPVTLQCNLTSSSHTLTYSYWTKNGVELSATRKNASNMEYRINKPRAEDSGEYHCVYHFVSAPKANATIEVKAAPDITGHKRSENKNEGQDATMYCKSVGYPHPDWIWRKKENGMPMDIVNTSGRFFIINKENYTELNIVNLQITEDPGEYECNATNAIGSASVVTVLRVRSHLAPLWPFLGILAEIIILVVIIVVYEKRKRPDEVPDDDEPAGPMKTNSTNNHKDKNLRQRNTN
Target,log2 fold change (alvocidib),log2 fold change (Tubastatin A),log2 fold change [1],log2 fold change (defactinib),log2 fold change [2],log2 fold change (encorafenib),log2 fold change [3],log2 fold change (alisertib),log2 fold change [4],log2 fold change (gefitinib),log2 fold change (lapatinib),log2 fold change (pictilisib),log2 fold change (crizotinib),log2 fold change [5],log2 fold change (duvelisib),log2 fold change (gandotinib),log2 fold change (tozasertib),log2 fold change (doramapimod),log2 fold change (bafetinib),log2 fold change [6]
NEBL isoform 2 (UniProt O76041),-0.079,0.07,0.012,0.011,0.023,0.009,-0.043,-0.024,-0.003,0.037,0.003,0.044,0.059,-0.135,-0.046,0.094,-0.018,-0.018,0.105,0.073
MTCH2 (UniProt Q9Y6C9),-0.032,-0.046,0.043,-0.003,0.047,-0.01,0.043,0.013,-0.062,-0.007,-0.023,-0.018,-0.059,-0.144,-0.011,0.142,-0.028,0.024,-0.04,0.022
MYO1C (UniProt O00159),0.029,-0.114,-0.057,0.052,-0.045,0.076,0.049,0.008,0.01,-0.02,-0.078,0.007,-0.09,0.027,0.075,-0.036,0.014,0.065,0.068,-0.023
NOC2L (UniProt Q9Y3T9),-0.009,-0.066,0.043,0.121,0.257 (active),0.048,-0.02,0.01,0.06,-0.03,-0.049,-0.012,-0.077,-0.004,-0.074,-0.037,-0.015,0.03,-0.137,0.09
NNT (UniProt Q13423),0.006,0.035,0.021,-0.005,-0.04,-0.018,-0.017,-0.001,0.021,0.012,-0.047,-0.046,0.03,0.013,0.039,-0.445 (active),-0.014,0.011,-0.006,0.003
MRPS31 (UniProt Q92665),-0.023,0.002,-0.029,0.024,0.018,0.006,-0.02,0.007,-0.017,-0.014,0.012,0.012,-0.02,-0.002,-0.015,-0.006,0.033,0.047,-0.009,0.051
NMRAL1 (UniProt Q9HBL8),0,0.036,-0.044,-0.003,0.026,-0.003,0.406 (active),0.021,0.001,-0.002,-0.003,0.105,-0.017,0.695 (active),0.08,-0.01,-0.051,0.036,0.005,0.011
NUP210 (UniProt Q8TEM1),0.014,0.107,-0.061,0.035,-0.011,0.086,0.145,0.009,0.002,0.003,-0.074,-0.076,-0.028,-0.034,0.013,-0.08,-0.012,-0.017,-0.007,0.044
NPTN (UniProt Q9Y639),-0.023,-0.01,0,-0.185,0.03,-0.023,0.015,0.011,0.042,0.024,-0.057,-0.045,-0.058,-0.011,0.049,0.003,0.007,0.056,-0.029,0.011
PARG (UniProt Q86W56),0.03,-0.055,0.029,0.041,-0.016,0.027,0.042,0,0.01,0.046,0.017,-0.035,-0.058,0.047,-0.02,-0.065,-0.033,0.005,-0.004,-0.01
NCOR2 (UniProt C9J0Q5),0.024,-0.035,-0.013,0.045,-0.001,-0.002,0.006,0.036,0.017,0.049,0.063,-0.028,0.116,0.018,-0.014,-0.055,0.011,-0.052,0.079,-0.07
OSGEP (UniProt Q9NPF4),-0.062,0,-0.047,0,0.03,-0.008,0.016,0.045,0.007,-0.032,-0.011,-0.025,-0.006,-0.07,-0.037,-0.024,0.043,-0.035,-0.008,0.033
PAXBP1 (UniProt Q9Y5B6),-0.043,-0.069,0.015,0.005,-0.004,0.018,0.29 (active),0.013,-0.003,-0.038,0.002,-0.077,-0.027,-0.037,-0.008,-0.029,0.012,0.038,-0.024,0.002
NOB1 (UniProt Q9ULX3),0.077,-0.129,-0.005,0,-0.011,0.036,0.037,0.047,-0.031,-0.022,0.027,0.01,-0.019,0.283 (active),-0.033,-0.084,0.011,-0.023,-0.041,-0.048
NELFCD (UniProt Q8IXH7),0.015,-0.148,0.047,0.041,-0.055,0,0.073,0.023,-0.006,-0.009,-0.035,-0.048,-0.043,0.074,0.017,-0.087,-0.025,0.045,-0.105,-0.029
NUMB (UniProt P49757),-0.021,-0.125,-0.028,-0.02,0.026,0.094,0.013,-0.031,-0.007,0.052,0.033,0.023,0.02,-0.057,0.029,0.097,0.047,0.125,-0.069,0.038
